Bioassay records as filed in PubChem.
In the library only some 19% were active in any assay of this set; here they are far more common.
IL1B secr inh: blocks inflammasome-driven IL-1 beta release | activity change, % at 57.5 µM | 360,000 tested, 4.7% active | THP-1 LPS/ATP IL-1B secretion, AlphaLISA, 16 h; hits give low values | AID 743279; in the data active = activity change below about -50%; inconclusive = mostly about -30% to -49%
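Secreted IL-1B measured by AlphaLISA bead assay after 16 h compound exposure of THP-1 cells; compounds (final up to 57.5 uM) added 1 h before LPS (250 ng/mL) and ATP (1.25 mM) stimulation; lower signal means less secretion.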
ELG1 DNA repair: blocks ELG1-dependent DNA repair in HEK293T cells. 330,000 tested, 2.3% active. Potency, µM (series often up to 46.1 µM), most hits filed as inhibitors. HEK293T ELG1-luciferase reporter, luminescence, 16 h; DNA damage induced by 5-fluorouridine; also: nearly all actives have a fitted effect of over 55% in size
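Reporter activity after DNA damage by 5-fluorouridine is monitored. Compound-treated cells incubate 16 hr at 37 °C, then ONE-Glo is added for 30 min before luminescence reading.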
TDP1 cell CPT: DT40-hTDP1 cell growth loss with CPT; Potency, µM (highest dose often 46.2 µM), usual class: inhibitors; chicken DT40 Tdp1-/-;hTDP1 cells + 20 nM CPT, ATP luminescence, 48 h; 420,000 tested, 12% active; also: nearly all actives have a fitted effect of over 55% in size
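Chicken DT40 Tdp1-/- cells complemented with human TDP1, 400 cells/well, exposed to compounds plus 20 nM camptothecin for at least 48 h at 37 C; viability read as ATP content by CellTiter-Glo luminescence.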
HT1080NT lethal: kills 2HG-producing HT-1080-NT fibrosarcoma cells; 360,000 tested, 1.6% active; AID 686970; HT-1080-NT fibrosarcoma viability, CellTiter-Glo ATP luminescence, 48 h; Potency, µM (highest dose often 46.1 µM), hits mostly cytotoxic;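 also: NT is the 2HG producing partner of a matched IDH1 knockdown line; nearly all actives have a fitted effect of over 55% in size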
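750 cells/well, RPMI + 5% FBS; 2 h settle, compound pin-transfer, 48 h at 37 degrees C. CellTiter-Glo 10 min RT, luminescence. Normalized to DMSO and media-only wells.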
DT40 TDP1 no CPT: qHTS for Inhibitors of human tyrosyl-DNA phosphodiesterase 1 (TDP1): qHTS in cells in absence of CPT. 420,000 tested, 15% active. DT40 Tdp1-/- hTDP1 cells, no CPT, ATP luminescence, 48 h. AID 686978, 2013. Potency, µM (doses to about 46.2 µM), actives largely listed as inhibitors; also: nearly all actives have a fitted effect of over 55% in size
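Seeded 400 DT40-hTDP1 cells/well (vehicle DMSO, no 20 nM CPT); pinned compounds; ≥48 hr at 37 °C; CellTiter-Glo luminescence as viability measure.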
HT1080 IDH1KD tx: toxicity to HT-1080 IDH1 knockdown cells (counter line); HT-1080 IDH1 knockdown viability, ATP luminescence, 48 h; 360,000 tested, 2% active; Potency, µM (series often up to 46.1 µM), usual class: cytotoxic; AID 686971
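Knockdown cells (IDH1KD HT-1080) received compounds 2 h after plating at 750 cells/well and were kept 48 h at 37 °C in 5% FBS RPMI. A CellTiter-Glo luminescence read gave % activity for curve fitting.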
Numbers stand for hits; n = inactive; u = inconclusive; x = no result given; [ ] = remark or other dose. Unless noted, calls follow the shape of the dose curve; as a rule, active = well fitted curve in the direction sought with a large enough effect; inconclusive = small, poorly fitted or top-dose-only effect, or another doubt; inactive = no such curve, though single readings can be large; an effect the other way counts as inactive or inconclusive.

SMILES | IL1B secr inh | ELG1 DNA repair | TDP1 cell CPT | HT1080NT lethal | DT40 TDP1 no CPT | HT1080 IDH1KD tx
COC(=O)N=Nc1c(O)[nH]c2ccc(Br)cc12 | n | n | n | n | u | n
O=C(COC(=O)CNC(=O)c1cccs1)Nc1ccc(C(F)(F)F)cc1[N+](=O)[O-] | n | n | n | n | n | n
Cc1c(C(=O)NCCCc2ccncc2)cnn1-c1ncc2c(n1)-c1ccccc1CC2 | x | x | n[9.04 µM] | x | u | x
Cc1ccc(C)c(CN2C(=O)c3ccccc3S(=O)(=O)c3ccc(C(=O)N4CCN(C)CC4)cc32)c1 | n | n | n | n | n | n
COc1ccccc1-c1oc2ccccc2c1C#CC1(N)CCCCC1 | u | u | 16µM | n | 15µM | n
COc1cc(NC(=O)Nc2c[nH]c(=O)[nH]c2=O)cc(OC)c1OC | x | x | n | x | n | x
Cc1cnc(CNc2ncncc2-c2cccnc2)cn1 | x | x | n | x | n | x
COc1ccc(C2=NOC(C(=O)NCc3cccnc3)C2)cc1OC (configuration not stated) | n | n | u | n | u | n
Cc1ccc(C(C)C)c(OCc2nn(CC(=O)c3ccc(OC(F)F)cc3)c3[n+]2CCCCC3)c1 | -107 | u | 0.58µM | 15µM | 0.58µM | 18µM
COc1cc2oc(=O)c(CC(=O)NCc3ccc(OC)c(OC)c3)c(C)c2cc1Cl | x | x | n | x | u | x
CC(C)CC(=O)N/C(N)=N/c1nc2ccccc2o1 | n | u | u | n | 29µM | n
COc1ccc(C(=O)NC2CC(=O)N(c3ccc4c(c3)OCCO4)C2)cc1 (configuration not stated) | x | x | n | x | n | x
COc1ccccc1-c1cc(C(=O)N2CCN(S(=O)(=O)c3ccc(C)cc3)CC2)[nH]n1 | n | u | 23.1µM | n | u | n
O=C(Nc1nc(-c2ccccn2)cs1)c1ccc(Br)s1 | n | n | 1µM | 2µM | 0.65µM | 1.4µM
N#Cc1nc(COc2ccc(Br)cc2)oc1N1CCCCCC1 | n | n | 15µM | n | 16µM | n
CCn1c(CC(=O)Nc2ccc(C)cc2)n[nH]c1=S | n | n | n | n | n | n
CC(c1ccccc1)N1C(=O)c2ccc(C(=O)Nc3ccc(Br)cc3C(=O)O)cc2C1=O (configuration not stated) | n | n | 2.1µM | n | u | n
CCN1CCN(c2ccc(S(=O)(=O)N3CCCCC3)cc2NC(=O)CCNC(C)=O)CC1 | n | x | n | n | n | n
NC(=O)NC(=O)COC(=O)c1ccc(OC(F)(F)F)cc1 | n | n | n | n | n | n
CC1(CCc2ccc3c(c2)OCO3)NCCc2c1[nH]c1ccccc21 (configuration not stated) | -57.5 | n | u | n | 18.4µM | n
Cc1ccc(Cn2c(=N)n(CC(=O)c3ccccc3)c3ccccc32)cc1 | -82 | u | 7.3µM | n | 3.7µM | u
CC(=O)c1ccc(S(=O)(=O)NCCc2csc(-c3cccnc3)n2)cc1 | n | n | n | n | n | n
CCNC(=O)C1(C)CCN(C(=O)c2cccc(C#N)c2)C1 (configuration not stated) | n | x | n | n | n | n
O=C(Cn1c2ccc(F)cc2c2nc3n(c(=O)c21)CCS3)NCC1CCCO1 (configuration not stated) | n | n | n | n | n | n
CCn1cc(C(=O)OC)c(=O)c2cc(S(=O)(=O)N(C)C3CCCCC3)ccc21 | n | n | u | n | n | n
CC(/C=C/C=C/c1ccccc1)=N/NC(=O)C(O)c1ccccc1 (configuration not stated) | n | n | n | n | 18µM | n
COc1cc2c3nnc(-c4ccc(F)cc4)c-3cn(Cc3cccc(C)c3)c2cc1OC | -97.8 | n | 1.84µM | n | 2.59µM | n
Cn1c(=O)c2c(nc(N3CCCCCC3)n2CC(O)COc2ccccc2)n(C)c1=O (configuration not stated) | n | u | 23µM | n | 18µM | n
